Reference: the supplement of paper PMC10849652
Targets with a hit are over-represented here; the source holds about 8,800 in all. About 0.5% of all pairs of compound and target were hits.

Tests used:
Experiment in all cases: log2 fold change, soluble protein after heating vs DMSO (PISA); higher = thermal stabilisation; K562 lysate, 10 uM; active = over 0.2 and 3.5 SD of the protein, either way, in both replicates (recomputed)
pictilisib = compound: CS(=O)(=O)N1CCN(Cc2cc3nc(-c4cccc5[nH]ncc45)nc(N4CCOCC4)c3s2)CC1 [pictilisib]
Method in brief: (§1)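 Soluble protein was defined as the supernatant remaining after 21,000xg for 90 min, following pooling of heated aliquots and adjustment to 0.5% NP-40 at 4°C. Before that, crude K562 extract at 1 mg/mL protein in PBS pH 7.4 with 1 mM MgCl2 was treated with 10 μM compound for 30 min and heated for 3 min across 48°C-58°C. Quantification used TMTpro 16plex LC-MS/MS with channel sums equalised, and values are log-two fold changes in thermal stability relative to solvent controls from duplicates.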

crizotinib = compound: C[C@@H](Oc1cc(-c2cnn(C3CCNCC3)c2)cnc1N)c1c(Cl)ccc(F)c1Cl [crizotinib]
Method in brief: as §1

doramapimod = compound: Cc1ccc(-n2nc(C(C)(C)C)cc2NC(=O)Nc2ccc(OCCN3CCOCC3)c3ccccc23)cc1 [doramapimod]
Method in brief: as §1

bafetinib = compound: Cc1ccc(NC(=O)c2ccc(CN3CC[C@H](N(C)C)C3)c(C(F)(F)F)c2)cc1Nc1nccc(-c2cncnc2)n1 [bafetinib]
Method in brief: as §1

[1] = compound: C[C@H](C1=CC=C(C=C1)C(=O)NC2=C3C=CNC3=NC=C2)N
Method in brief: as §1

duvelisib = compound: C[C@H](Nc1ncnc2nc[nH]c12)c1cc2cccc(Cl)c2c(=O)n1-c1ccccc1 [duvelisib]
Method in brief: as §1

gandotinib = compound: Cc1cc(Nc2cc(CN3CCOCC3)c3nc(C)c(Cc4ccc(Cl)cc4F)n3n2)n[nH]1 [gandotinib]
Method in brief: as §1

tozasertib = compound: Cc1cc(Nc2cc(N3CCN(C)CC3)nc(Sc3ccc(NC(=O)C4CC4)cc3)n2)n[nH]1 [tozasertib]
Method in brief: as §1

[2] = compound: Cc1cccc(CC(=O)N2CCc3c2ccc(-c2cn(C)c4ncnc(N)c24)c3F)n1
Method in brief: as §1

Measured: log2 fold change

UBAP2L isoform 1 (UniProt Q14157)
UniProt Q14157, sequence (Q14157 whole entry, looked up): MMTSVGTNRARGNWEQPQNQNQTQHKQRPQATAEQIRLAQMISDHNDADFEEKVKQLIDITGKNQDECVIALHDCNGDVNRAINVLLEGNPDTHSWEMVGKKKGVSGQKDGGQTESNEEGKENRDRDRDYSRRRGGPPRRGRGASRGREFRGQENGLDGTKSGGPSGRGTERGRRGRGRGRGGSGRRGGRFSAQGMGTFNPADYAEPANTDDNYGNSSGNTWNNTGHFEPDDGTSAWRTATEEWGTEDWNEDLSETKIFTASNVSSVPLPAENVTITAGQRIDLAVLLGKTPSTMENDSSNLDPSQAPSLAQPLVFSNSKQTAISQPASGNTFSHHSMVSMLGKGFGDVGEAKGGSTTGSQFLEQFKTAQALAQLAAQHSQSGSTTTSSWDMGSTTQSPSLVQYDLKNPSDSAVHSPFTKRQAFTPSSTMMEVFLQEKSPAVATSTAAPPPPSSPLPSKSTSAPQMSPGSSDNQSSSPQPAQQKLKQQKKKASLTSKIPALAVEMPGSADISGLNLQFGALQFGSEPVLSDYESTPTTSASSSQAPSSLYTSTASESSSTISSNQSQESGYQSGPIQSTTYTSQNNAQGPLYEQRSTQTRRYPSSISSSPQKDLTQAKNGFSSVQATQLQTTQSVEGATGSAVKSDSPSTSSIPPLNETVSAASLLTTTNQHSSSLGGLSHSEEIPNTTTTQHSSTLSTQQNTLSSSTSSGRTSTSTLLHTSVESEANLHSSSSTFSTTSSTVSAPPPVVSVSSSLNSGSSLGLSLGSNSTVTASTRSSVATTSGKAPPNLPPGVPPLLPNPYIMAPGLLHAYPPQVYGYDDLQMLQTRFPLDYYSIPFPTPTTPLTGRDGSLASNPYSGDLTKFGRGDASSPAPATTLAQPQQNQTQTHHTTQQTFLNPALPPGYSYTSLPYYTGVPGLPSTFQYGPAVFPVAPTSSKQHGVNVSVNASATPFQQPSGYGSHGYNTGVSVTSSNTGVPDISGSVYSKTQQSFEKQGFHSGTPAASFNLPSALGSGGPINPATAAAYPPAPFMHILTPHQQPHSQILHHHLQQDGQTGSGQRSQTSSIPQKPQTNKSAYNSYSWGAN
inactive: pictilisib -0.116 | crizotinib 0.376 | doramapimod -0.26 | bafetinib 0.56

UBL5 (UniProt Q9BZL1)
UniProt Q9BZL1, sequence (Q9BZL1 whole entry, looked up): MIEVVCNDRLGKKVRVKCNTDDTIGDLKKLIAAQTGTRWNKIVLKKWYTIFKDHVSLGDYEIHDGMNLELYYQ
inactive: pictilisib -0.036 | crizotinib 0.072 | [1] -0.194 | duvelisib -0.042 | gandotinib 0.042 | tozasertib 0.138 | doramapimod 0.013 | bafetinib -0.034 | [2] 0.104

TMEM154 (UniProt Q6P9G4)
UniProt Q6P9G4, sequence (Q6P9G4 whole entry, looked up): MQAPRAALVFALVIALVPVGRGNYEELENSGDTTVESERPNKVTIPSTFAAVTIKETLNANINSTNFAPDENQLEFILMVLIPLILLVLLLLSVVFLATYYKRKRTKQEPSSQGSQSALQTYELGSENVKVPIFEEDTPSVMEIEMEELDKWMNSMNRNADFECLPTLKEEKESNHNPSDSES
inactive: crizotinib 0.035 | duvelisib 0.039 | tozasertib 0.03 | doramapimod -0.146
